# ChEMBL document CHEMBL4513216, “Probing the Open Global Health Chemical Diversity Library for Multistage-Active Starting Points for Next-Generation Antimalarials” (ACS Infect Dis, 2020)
# Screen size: about 68,000 compounds; about 2,700 (4%) showed an effect of 50% or more. This excerpt belongs to a sample that is enriched for strong results.
# System: Plasmodium berghei
# Assay: Screen against P. berghei liver stage (PbLuc), transformed with Luciferase, at 2uM
# Format: functional, HepG2
# Settings: tested at 2 uM
row,Compound,INHIBITION [%]
1,COCCN1CCO[C@H]2CN(C(=O)c3cccs3)C[C@H]21,13.26
2,COc1cccc(F)c1C(C)NC(=O)NCc1ccnc(C)n1 (stereo not given),-38.35
3,COc1ccsc1C(=O)Nc1cc(CN2CCOCC2)ccc1C,37.63
4,Cc1nonc1CN(C)Cc1nc(-c2ccccc2Cl)oc1C,51.96
5,Cn1c(CN2CCCCC2)cc(=O)c(O)c1CN1CCCCC1,14.97
6,CC(C)c1nccn1C(C)C(=O)NC1Cc2ccccc2C1 (stereo not given),51.72
7,Cn1c(-c2cc3n(n2)CCCN(CC(=O)O)C3)nc2ccccc21,-15.71
8,CC(C)C(C)(O)CNc1cccc(F)c1C#N (stereo not given),28.1
9,COc1cccc(CCNCc2c(C)nn(C)c2N(C)C)c1,67.59
10,O=c1c(S(=O)(=O)N2CCCC2)cccn1Cc1ccc(F)cc1Cl,0.78
11,O=C1[C@H]2CN(CC3CCOCC3)C[C@H]2CN1Cc1cccc(F)c1,14.13
12,Cc1cnc(CN2CCCC(c3nc4ccccc4n3C(C)C)C2)o1 (stereo not given),37.77
13,CCOc1cccc(CCNC(=O)Cc2cccc(O)c2)n1,26.74
14,Cn1ncc2c1CCCC2NCc1ccc(Cl)s1 (stereo not given),-21.31
15,CN(C1CCN(C(=O)NCCc2ccc(F)cc2F)CC1)S(C)(=O)=O,8.56
16,Cc1cc(CN2CCc3nc(-c4ccncc4)nc(O)c3CC2)c(C)s1,17.72
17,Cc1cc(C)n(CC2(CNC(=O)C(c3ccc(F)cc3)N(C)C)CC2)n1 (stereo not given),-4.04
18,Cc1cnn(CC2CCCN2C(=O)CCc2ccc3c(c2)OCO3)c1 (stereo not given),-26.45
19,CCC1c2ccsc2CCN1C(=O)NCc1cccnc1N(C)C (stereo not given),8.5
20,Cc1cnn(C2CCCN(C(=O)CCCNc3ncccn3)C2)c1 (stereo not given),-34.45
21,CNC(=O)CN1CCCC12CCN(C(=O)c1ccsc1)CC2,24.15
22,N#CCCN1CC(O)CN(C(=O)c2cccc(C(F)(F)F)c2)CC1=O (stereo not given),24.52
23,CC(=O)NCCCSC1CCN(c2ccccc2F)C1=O (stereo not given),75.22
24,CSc1ccccc1-n1ccnc1-c1cn(C2CCNCC2)nn1,14.55
25,NC(=O)NCC1CCCCN1Cc1nc(-c2ccco2)no1 (stereo not given),-3.06
26,Cc1c(C(=O)NCCC(=O)N2CCOCC2)sc2ccc(F)cc12,-6.64
27,NC(=O)C(Cc1ccccc1)NS(=O)(=O)Cc1ccccc1Cl (stereo not given),-7.47

row,Compound,INHIBITION [%]
1,Cc1nn2c(nc1=O)-c1ccccc1NC2C(=O)O (stereo not given),24.05
2,O=C(CSc1nnc[nH]1)NCc1cccs1,59.03
3,Cc1occc1CNC(=O)C1(C)CCCN1C(=O)c1ccccc1 (stereo not given),22.34
4,Cc1cc(C(=O)NC(C)Cc2cccc(Cl)c2)n(C)n1 (stereo not given),-16.65
5,Cc1ncc(CNCC(C)O)c2cc(C(=O)c3ccc(Br)cc3)oc12 (stereo not given),-4.01
6,Cc1nnc(NC(=O)CN2CCc3nn(C)c(=O)cc3C2)s1,23.27
7,Cc1nc(C(=O)N2CCCC(n3cncn3)C2)cs1 (stereo not given),-81.94
8,Oc1cc(C2CCCN(Cc3cccs3)C2)nc(-c2ccccn2)n1 (stereo not given),30.29
9,CN(Cc1cc(F)ccc1F)CC(C)(CO)CO,50.59
10,O=C(NCCN1CCCC1)Nc1cc(C(=O)N2CCOCC2)ccc1Cl,19.81
11,CCOc1ccc2[nH]c(=O)c(CN3CCCC3c3ccccn3)cc2c1 (stereo not given),-97.01
12,CCc1cnc(CN(C(C)=O)C2CCN(CCc3ccccn3)C2)o1 (stereo not given),35.65
13,COc1c(C2CCCN2C(=O)c2csc(C3CC3)n2)c(C)nn1C (stereo not given),15.13
14,CC(Cn1ccnc1)NC(=O)NCCN1CCCCCC1=O (stereo not given),17.18
15,O=C1NCCN(CC2CC2)C12CCN(Cc1ccco1)CC2,61.9
16,Cc1cnn(C2CN(CC(=O)N(C)Cc3cccs3)C2)c1,7.67
17,CCn1cc(C(=O)N2CCCC(c3nccs3)C2)cn1 (stereo not given),2.6
18,O=C1N(CC2CCCCC2)CCCC1(O)CN1CCc2[nH]ncc2C1 (stereo not given),29.9
19,CCN(CC)CCn1ccnc1-c1cccc(C#N)c1,15.2
20,Cc1nc(COc2ccc(N(C)S(C)(=O)=O)cc2)sc1C,-26.08
21,Cc1nc(CN)cc(N2CCC(O)(c3ccc(Cl)cc3)CC2)n1,59.94
22,CC(NC(=O)c1ccsc1)c1ccc2c(c1)NC(=O)CO2 (stereo not given),-34.61
23,Cc1cnn(CC2CCCN2C(=O)c2cc3ccccc3[nH]2)c1 (stereo not given),-20.11
24,CCc1ccc(C(=O)Nc2ccc(CC3CC(=O)NC3=O)cc2)s1 (stereo not given),-3.62
25,CCC(O)CN1CCN(C(=O)c2ccn(-c3cccc(F)c3)n2)CC1 (stereo not given),52.3
26,Cc1ncc2c(n1)CN(Cc1nc(Cc3ccccc3)no1)CC2,-54.44
27,Cn1nccc1CCC(=O)N1CCC(c2cnccn2)CC1,-14.13

row,Compound,INHIBITION [%]
1,Cc1ccccc1[C@@H]1CN(Cc2ccc(C(F)(F)F)nc2)C[C@H]1C(=O)O,67.28
2,c1cc2occc2c(N2CCCC(c3nncn3C3CC3)C2)n1 (stereo not given),12.62
3,c1cncc(CN2Cc3nccn3CC(Cn3cccn3)C2)c1 (stereo not given),-9.53
4,CC1=C(C#N)C(=O)N(C)C(=O)/C1=C\C1=Cc2ccccc2OC1,53.81
5,COc1c(C2CCCN2C(=O)c2cnc[nH]2)c(C)nn1C (stereo not given),-7.41
6,COc1ccc(OCCCNCCn2cccn2)cc1,31
7,Cn1c(-c2ccccc2Cl)nc2cc(C(=O)NC(CO)CO)cnc21,56.89
8,CN1CCCC(CCC(=O)N2CCc3c(nc(CC4CC4)[nH]c3=O)C2)C1 (stereo not given),10.1
9,CC(C)c1nc(C(=O)N2C[C@H](C(C)C)[C@@H](N)C2)cs1,58.69
10,COCc1nnc(C(=O)N2CCCC(O)C2)o1 (stereo not given),30.88
11,CC(=O)N1CCN(C(=O)CNc2cccc(OC(F)F)c2C)CC1,17.61
12,CN(C)C(=O)c1cn[nH]c1C1(C)CCCN(Cc2ccccn2)C1 (stereo not given),70.33
13,Cc1ccc(CN2CCC3(CCC(=O)N3CC(=O)N(C)C)CC2)s1,22.71
14,Cc1ccc(CNC2CCCc3c2cnn3C)s1 (stereo not given),28.51
15,O=C(c1cocn1)N1CCC2(CC1)CC(OCC1CC1)CO2 (stereo not given),1.33
16,Cc1ccc(C(=O)N2CCC3(CCC(C(=O)NCC4CC4)O3)CC2)o1 (stereo not given),38.09
17,Cc1c(NCc2ccc(C#N)cc2)cccc1S(=O)(=O)NC1CC1,21.14
18,Cc1cnn(C2CCCN(C(=O)c3ccc(NC4CC4)nc3)C2)c1 (stereo not given),72.31
19,Cc1cncc(NCc2ccccc2N2CCOCC2)c1,11.88
20,Cn1ccnc1CN1CCOC(Cn2cccn2)C1 (stereo not given),7.01
21,COc1ncnc(N(C)C)c1NC(=O)Cc1cc(F)ccc1F,-73.79
22,CC(C)n1cnnc1C1CCCN(S(=O)(=O)CC2CCCC2)C1 (stereo not given),60.42
23,Cc1ccc(C(=O)N2C[C@H]3CCC[C@@]3(COCC3CCOCC3)C2)o1,-35.36
24,O=C(NCC1(Sc2ccccc2)CC1)c1ccc(=O)[nH]n1,-5.26
25,O=C(NCc1cn2cccnc2n1)C1CC(=O)N(Cc2cccnc2)C1 (stereo not given),-23.46
26,O=C(Cc1cccs1)NCC1(O)CCSCC1,52.85
27,Cc1cc(C)n(CCNCc2cc(-c3ccccc3)c[nH]c2=O)n1,24.26

row,Compound,INHIBITION [%]
1,COc1ccc(C(=O)N2C[C@@H](C(=O)O)[C@H](c3ccccc3C)C2)c(O)c1,-43.72
2,O=C1[C@@H]2CCN(Cc3ccoc3)C[C@@H]2OCCN1Cc1cccnc1,-32.67
3,COc1c(C2CCCN2C(=O)c2cc(C)on2)c(C)nn1C (stereo not given),51.94
4,CC(C)(O)CN1CCN(C(=O)c2cccn2Cc2ccccc2)CC1,-36.56
5,Cc1ccc(C(=O)N2CCOCC2)cc1NCc1ccsc1,21.24
6,CC(C)CC(=O)NCC(O)c1c(F)cccc1F (stereo not given),14.96
7,O=C(N1CCCC1)N1CCC2(CC1)C(=O)N(CC1CC1)c1ccccc12,31.5
8,CCn1nc(C)c2ncnc(N(C)Cc3ccco3)c21,46.92
9,O=C(Cc1ccccc1)N1CCC(c2nnc(-c3ccccn3)o2)CC1,11.53
10,FC(F)(F)c1ccc2nc([C@H]3CCN(C4CCOCC4)C3)[nH]c2c1,54.16
11,O=C(c1cnc(-c2cccnc2)nc1)N1CCC(c2ccncc2)CC1,-70.5
12,Cc1ccccc1C(CC(=O)NCc1n[nH]c(N)n1)c1ccccc1 (stereo not given),28.1
13,NCC1CN(C(=O)c2cccc(-n3cccn3)c2)CCO1 (stereo not given),45.82
14,O=C1C[C@H]2[C@@H](CCN2C(=O)Cc2cccs2)N1Cc1cccnc1,55.7
15,Fc1ccc(CN2CCC3(CC2)CC(c2cccnc2)CO3)cc1 (stereo not given),-14.21
16,COc1cc(F)ccc1C(C(=O)O)N(C)Cc1ccon1 (stereo not given),12.55
17,CCOc1ccc2ccccc2c1CNCC1CCNCC1,-14.75
18,O=C([C@H]1C[C@H]2OCC[C@H]2N(C(=O)c2ccncc2)C1)N1CCCCO1,-34.26
19,CCC1c2ccsc2CCN1C(=O)NCc1cccnc1OC (stereo not given),66.27
20,O=C(NCC1CCS(=O)(=O)C1)c1ccc(NC(=O)c2ccco2)cc1 (stereo not given),-19.02
21,COc1ccnc(N2CCN(CC(O)CN3CCOCC3)CC2)n1 (stereo not given),58.05
22,CC(C)CNC(=O)CN1CCCC(c2ccc(C(=O)O)cc2)C1 (stereo not given),50.67
23,c1csc(-c2noc(C3CN(Cc4ccc5c(c4)CCO5)C3)n2)c1,35.6
24,COc1cc(CNCc2ccnc(N3CCCC3)c2)cc(OC)c1,-2.71
